From PubChem BioAssay AID1159580 (chemical genetic matrix, 2015)
The whole screen tested about 5,500 compounds, of which about 2,000 (36%) were called active. Inconclusive results (about 18%) are left out. No stated cut-off is given here; in the data, active means normalized growth mostly below about 0.91 (no sharp cut-off); inconclusive means no clear call, values can overlap the other calls; inactive means mostly above about 0.92. Some of the results follow.

Test: chemical genetic growth profiling, strain panel (AID 1159580);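 further: tested at 20 µM; growth read once vehicle control cultures reached saturation at 30 °C; 1 = growth at the plate median or of vehicle wells; lower values mean less growth of the strain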
Conditions: growth OD

Measured: normalized growth

CSC(=NC#N)N1CCN(c2ccc([N+](=O)[O-])cn2)CC1
inactive: S. cerevisiae deletion strains, locus YAL013W, strain DEP1, hits give low values 0.997 | S. cerevisiae deletion strains, locus YBR229C, strain ROT2, hits give low values 1.01 | S. cerevisiae deletion strains, locus YCL061C, strain MRC1, hits give low values 1 | S. cerevisiae deletion strains, locus YDL101C, strain DUN1, hits give low values 1.02 | S. cerevisiae deletion strains, locus YDL134C, strain PPH21, hits give low values 0.987 | S. cerevisiae deletion strains, locus YDR150W, strain NUM1, hits give low values 1.07 | S. cerevisiae deletion strains, locus YEL061C, strain CIN8, hits give low values 0.957 | S. cerevisiae deletion strains, locus YGR078C, strain PAC10, hits give low values 0.996 | S. cerevisiae deletion strains, locus YHR030C, strain SLT2, hits give low values 0.958 | S. cerevisiae deletion strains, locus YHR087W, strain rtc3, hits give low values 0.991 | S. cerevisiae deletion strains, locus YJL187C, strain SWE1, hits give low values 0.993 | S. cerevisiae deletion strains, locus YJR043C, strain POL32, hits give low values 1.01 | S. cerevisiae deletion strains, locus YJR075W, strain HOC1, hits give low values 1.01 | S. cerevisiae deletion strains, locus YLR039C, strain RIC1, hits give low values 0.986 | S. cerevisiae deletion strains, locus YLR058C, strain SHM2 (second series), hits give low values 0.989 | S. cerevisiae deletion strains, locus YLR085C, strain ARP6, hits give low values 0.933 | S. cerevisiae deletion strains, locus YLR262C, strain YPT6, hits give low values 0.978 | S. cerevisiae deletion strains, locus YML094W, strain GIM5, hits give low values 0.966 | S. cerevisiae deletion strains, locus YMR219W, strain ESC1, hits give low values 0.996 | S. cerevisiae deletion strains, locus YMR263W, strain SAP30, hits give low values 1.01 | S. cerevisiae deletion strains, locus YMR307W, strain GAS1, hits give low values 1.1 | S. cerevisiae deletion strains, locus YNL153C, strain GIM3, hits give low values 1 | S. cerevisiae deletion strains, locus YNL298W, strain CLA4 (second series), hits give low values 0.978 | S. cerevisiae deletion strains, locus YNL322C, strain KRE1, hits give low values 0.99 | S. cerevisiae deletion strains, locus YNR030W, strain Alg12, hits give low values 0.954 | S. cerevisiae deletion strains, locus YPL055C, strain LGE1, hits give low values 1.08 | S. cerevisiae deletion strains, locus YPL241C, strain CIN2, hits give low values 0.99 | S. cerevisiae deletion strains, locus YPR135W, strain CTF4, hits give low values 1.09 | S. cerevisiae strains, strain wild type, hits give low values 0.983
